Laboratory results taken from PubChem BioAssay AID463173 (ICCB-Longwood Screening Facility, Harvard Medical School, 2010).
Hit rate of the full screen: of about 52,000 compounds, about 4,300 (8.3%) were called active. Rule as the data show it: active = survival mostly below about 52% (no sharp cut-off); inactive = mostly above about 56%. Shown is part of a subset that was picked to be rich in actives.

System: DeltatarO mutant
Assay: growth inhibition of S. aureus wild type versus tarO mutant, primary screen, teichoic acid synthesis inhibitors, RN4220, OD600 (AID 463173)
Settings: OD600, 18 h, stronger effect = lower value, screened at 18.75 µg/mL (by protocol)

Row | Compound | survival
1 | Cc1ccc(NC(=O)c2ccccc2Br)c(C(=O)c2ccccc2)c1 | 26% (active)
2 | Cc1cccc(N2CCN(C(=O)c3cn(C4CCCCC4)c(=O)c4c3c3ccccc3n4C)CC2)c1C | 115% (inactive)
3 | O=C(Nc1c(C(=O)Nc2ccc(F)cc2)oc2ccccc12)c1cc2ccccc2o1 | 47% (active)
4 | Cc1cc(C)cc(NC(=O)c2sc3nc4n(c(=O)c3c2C)N=C(c2ccccc2)CS4)c1 | 69% (inactive)
5 | COc1ccc(NC(=O)c2sc3nc(C)c(C(=O)Nc4ccc(Cl)cc4)c(-c4ccc(Br)cc4)c3c2N)cc1 | 57% (inactive)
6 | Cc1ccc(OCCCC(=O)Nc2sc3c(c2C(N)=O)CCCC3)cc1 | 53% (inactive)
7 | CC(C)c1nc2ccc(C(=O)NCCCN3CCN(c4ccccc4)CC3)cc2o1 | 120% (inactive)
8 | COCCNc1ccc(-c2nc(-c3ccccn3)no2)cc1[N+](=O)[O-] | 43% (active)
9 | O=C(Cn1c(=O)n(-c2ccc(Cl)cc2)c(=O)c2c3c(sc21)CCC3)c1ccc(F)cc1 | 51% (inactive)
10 | COc1ccc(C2C=C(c3ccccc3)Nc3nc(NC(=O)/C=C/c4ccccc4Cl)nn32)cc1 (stereo unspecified) | 96% (inactive)
11 | C#CCn1c(C2CC(=O)N(c3ccc(OCC)cc3)C2)nc2ccccc21 (stereo unspecified) | 62% (inactive)
12 | COc1ccc(C2C=C(c3ccccc3)Nc3nc(NS(=O)(=O)c4ccc(Cl)cc4)nn32)cc1 (stereo unspecified) | 3% (active)
13 | CCc1ccccc1N1CC(c2nc3ccccc3n2CCC2CCCCC2)CC1=O (stereo unspecified) | 10% (active)
14 | CSc1cccc(NC(=O)Nc2ccccc2OCc2cc(=O)n3cc(C)ccc3n2)c1 | 102% (inactive)
15 | Cc1ccc2c(c1)nnn2C1CCN(CC(=O)N(c2ccccc2)c2ccccc2)CC1 | 98% (inactive)
16 | Nc1c(C(=O)Nc2ccccc2Cl)c2ccccn2c1C(=O)c1ccc(Cl)cc1 | 80% (inactive)
17 | Cc1cccc(NC(=O)c2c(C)cc(C)nc2SCC(=O)Nc2c(C)cc(C)cc2C)c1 | 52% (inactive)
18 | Cn1c(=O)n(C)c2cc(/C=N/NC(N)=S)ccc21 | 98% (inactive)
19 | O=C(NC(=O)c1ccccc1)Nc1ccc(-n2nc(C(F)(F)F)cc2C(F)(F)F)cc1 | 173% (inactive)
20 | COc1ccc(NC(=O)NC(C)c2c(-n3cccc3)sc3c2CCN(C)C3)c(OC)c1 (stereo unspecified) | 70% (inactive)
21 | CCOc1ccccc1NC(=O)CSc1nc2c(c(=O)[nH]1)CCC2 | 101% (inactive)
22 | CCCNC(=O)CCn1nc(-c2ccccc2)c2ccccc2c1=O | 70% (inactive)
23 | COc1cc2c(C(=O)Nc3cc(OC)c(OC)c(OC)c3)cn(C)c(=O)c2cc1OC | 63% (inactive)

Row | Compound | survival
24 | N#C/C(=C\c1ccc(F)cc1)c1nc(-c2ccc(-c3ccccc3)cc2)cs1 | 69% (inactive)
25 | COc1ccc(N(C)C(=O)c2nn(-c3ccc(C)cc3)c(=O)n(C)c2=O)c(OC)c1 | 82% (inactive)
26 | CCCCOc1ccc(C(=O)N(Cc2nc(-c3ccc(Cl)cc3)no2)C(C)C)cc1 | 59% (inactive)
27 | CCc1ccc(NS(=O)(=O)c2ccc3[nH]cc(C(=O)NCc4ccc(C)cc4)c(=O)c3c2)cc1 | 65% (inactive)
28 | COc1cc(OC)c(NC(=O)Nc2nnc(N(C)C3CCCCC3)s2)cc1Cl | 23% (active)
29 | Cc1cc(C)cc(NC(=O)C(Cc2ccccc2)NS(=O)(=O)c2ccc3c(c2)CCC(=O)N3)c1 (stereo unspecified) | 77% (inactive)
30 | Cc1ccc(Cn2c(C(=O)O)c(CNCc3ccc(OC(C)C)cc3)c3ccc(C)cc32)cc1 | 11% (active)
31 | Cc1c(Cl)cccc1NC(=O)c1cc(-c2ccc3c(c2)OCO3)on1 | 69% (inactive)
32 | O=C(Nc1cc(C(F)(F)F)ccc1Cl)c1cc(-c2cccs2)nc2ccccc12 | 86% (inactive)
33 | COc1ccc(-n2nnnc2SCC(=O)NCCc2ccccc2)cc1 | 53% (inactive)
34 | COc1ccccc1N1CCN(c2cc(C)nc3nc(-c4ccc(Cl)cc4)nn23)CC1 | 38% (active)
35 | CCN(CC)CCCNC(=O)CCc1c(C)nc2c(c1C)c(=O)n(C)c(=O)n2C | 96% (inactive)
36 | Cc1ccc2c(c1)-c1nc(-c3ccccc3)cc(-c3ccccc3)c1CO2 | 91% (inactive)
37 | CCOc1ccc(NC(=O)CCNS(=O)(=O)c2ccc3c(c2)CCCC(=O)N3)cc1 | 66% (inactive)
38 | CN(c1ncnc2onc(-c3cccc(Cl)c3)c12)C1CCCCC1 | -17% (active)
39 | COc1cc(O)ccc1C1CC(=O)Nc2c1c(=O)nc(SCc1ccccc1C)n2C (stereo unspecified) | 93% (inactive)
40 | CCOc1ccc(CCNC(=O)c2cc3n(n2)CCCN(Cc2ccc(C)cc2)C3=O)cc1OCC | 112% (inactive)
41 | CCOC(=O)c1c(C)[nH]c(C)c1S(=O)(=O)NCC(=O)NCc1cccc(Br)c1 | 130% (inactive)
42 | CCOC(=O)c1cnc2ccccc2c1NCCCO | 104% (inactive)
43 | CCOC(=O)c1cccc(NC(=O)c2cc3cc4cc(OC)ccc4nc3s2)c1 | 76% (inactive)
44 | CC(=O)c1ccc(NC(=O)CCc2nc(-c3ccc(C)cc3)no2)cc1 | 67% (inactive)
45 | Cc1cccc(NC(=O)CSc2nc(-c3cccs3)nc3cc(=O)[nH]n23)c1 | 87% (inactive)
46 | O=C(Nc1ccc(Br)cc1F)C1CCN(c2nc3ccccc3[nH]2)CC1 | 102% (inactive)

Row | Compound | survival
47 | Cc1ccc2nc(-c3c[nH]c4ccccc34)c(Nc3ccccc3C)n2c1 | 96% (inactive)
48 | Cc1ccc(N2CC(NC(=O)c3ccc(S(=O)(=O)N4CCCC4)cc3)CC2=O)cc1C (stereo unspecified) | 83% (inactive)
49 | CCc1ccc(-c2[nH]nc3nc(-c4ccc(OC)cc4)cc(C(=O)NCCc4ccc(OC)c(OC)c4)c23)cc1 | 81% (inactive)
50 | COc1cc(OC)c(NC(=O)Cn2cnc3nc4c(cc3c2=O)CCCC4)cc1Cl | -5% (active)
51 | Cc1ccc(-c2nc3cc(Cl)ccc3o2)cc1NC(=O)c1cc([N+](=O)[O-])ccc1N1CCOCC1 | 57% (inactive)
52 | C=CCSc1nc2sc3c(c2c(=O)n1CC=C)CCCC3 | 98% (inactive)
53 | COc1cc(CN2CCc3nc(Nc4ccc5c(c4)OCCO5)ncc3C2)cc(OC)c1OC | 91% (inactive)
54 | CCCSc1ncnc2c1c(-c1ccccc1)cn2-c1ccccc1OC | 2% (active)
55 | CCOC(=O)C1=C(CS(=O)(=O)c2ccc(F)cc2)NC(=O)NC1c1ccc(OCC)c(OC)c1 (stereo unspecified) | 119% (inactive)
56 | CCNC(=O)NC1(C(=O)N2CCC(Cc3ccccc3)CC2)CCCCC1 | 87% (inactive)
57 | Cc1ccc2c(=O)cc(C(=O)Nc3c(C(=O)Nc4cccc(Cl)c4)oc4ccccc34)oc2c1 | 36% (active)
58 | Cc1ncc(CO)c2c1Oc1nc(-c3ccc(F)cc3)nc(SCC(=O)N3CCCCC3)c1C2 | 52% (inactive)
59 | Cc1ccc(C(=O)CSc2nc(C)cc(C)c2C(=O)Nc2cccc(C)c2)cc1 | 43% (inactive)
60 | Cn1nc(-c2ccccc2)c(-c2ccccc2)c(C(=O)Nc2ccc(S(N)(=O)=O)cc2)c1=O | 49% (active)
61 | CC(=O)c1cccc(NC(=O)c2nc(-c3ccccc3)n(-c3ccccc3C)n2)c1 | 76% (inactive)
62 | COc1ccc(OC)c2sc(N3CCN(C(=O)CCS(=O)(=O)c4ccc(F)cc4)CC3)nc12 | 94% (inactive)
63 | O=C(O)CCc1ccco1 | 98% (inactive)
64 | Fc1ccc(-c2cc(C(F)(F)F)nc(NCc3ccccc3)n2)cc1 | 85% (inactive)
65 | CN(C(=O)c1cc2sccc2n1Cc1ccc(F)cc1)C1CCCCC1 | 88% (inactive)
66 | Cc1ccc(CNC(=O)c2sc3ncnc(N(C)C4CCCCC4)c3c2C)cc1 | 91% (inactive)
67 | COCCn1c(COc2ccc(Cl)cc2)nnc1SCC(=O)OC | 96% (inactive)
68 | COc1ccccc1-c1cc(C(=O)Nc2ccccc2C(F)(F)F)no1 | 71% (inactive)
69 | Oc1cccc(-c2nc3ncccn3c2Nc2cccc(C(F)(F)F)c2)c1 | 62% (inactive)

Row | Compound | survival
70 | CCN(CC)CCNC(=O)c1ccc(-n2c(-c3ccccc3)cc3c2CCCC3)cc1 | 8% (active)
71 | COc1cccc(NC(=O)c2oc3ccccc3c2C)c1 | 106% (inactive)
72 | CC(=O)N1CCN(C(=O)C(=O)Nc2c3c(nn2-c2ccc(Cl)cc2)CSC3)CC1 | -1% (active)
73 | CCOCCCNC(=O)C1CCCN(Cc2nc(-c3ccc(CC)cc3)oc2C)C1 (stereo unspecified) | 76% (inactive)
74 | COc1ccc(OC)c(NC2=C(c3ccccc3)C(=O)c3ccccc32)c1 | 62% (inactive)
75 | Cc1ccc(C2Nc3ccccc3-n3c(-c4ccccc4)c4c(=O)n(C)c(=O)n(C)c4c32)cc1 (stereo unspecified) | 41% (active)
76 | CCOc1cccc(C2c3c(oc4ccccc4c3=O)C(=O)N2c2nc(C)c(C(=O)OC)s2)c1 (stereo unspecified) | 51% (inactive)
77 | COc1ccc(CNC(=O)CCS(=O)(=O)c2ccc3c(c2)CC(C)N3C(=O)C2CC2)cc1 (stereo unspecified) | 95% (inactive)
78 | Cc1ccc(C)c(N2CCN(C(=O)c3cc4cc5ccc(C)cc5nc4o3)CC2)c1 | 90% (inactive)
79 | COc1cc(C(=O)NCC(c2cccs2)S(=O)(=O)c2ccc(F)cc2)cc(OC)c1OC (stereo unspecified) | 104% (inactive)
80 | O=C(CN1CCCN(Cc2cccc(F)c2)S1(=O)=O)Nc1ccc2c(c1)OCCO2 | 80% (inactive)
81 | CCOC(=O)c1c(-c2ccccc2)csc1NC(=O)c1cc(-c2ccc(C)c(F)c2)on1 | 52% (active)
82 | COc1cccc(CNC(=O)CN2C(=O)CCn3nc(-c4cn(C)c5ccccc45)cc32)c1OC | 76% (inactive)
83 | Cc1ccc(C)c(NC(=O)Cn2c(=O)n(CCC(=O)NCc3ccc4c(c3)OCO4)c(=O)c3ccccc32)c1 | 104% (inactive)
84 | Cc1ccccc1Cn1c(C)c(CNCc2ccccc2)c(C(=O)O)c1C | 84% (inactive)
85 | CCC(C(=O)NCc1ccccc1OC)n1nc(C)n2c(cc3occc32)c1=O (stereo unspecified) | 80% (inactive)
86 | CCOC(=O)c1c(C)n(CCNC(C)=O)c2cc(Br)c(OC)cc12 | 106% (inactive)
87 | Cc1cc(C)c(NC(=O)CSc2ccc(-c3sc(-c4ccccc4)nc3C)nn2)c(C)c1 | 33% (inactive)
88 | CCN(CC)CCOC(=O)c1ccc(NC(=O)CCn2c(=O)oc3ccccc32)cc1 | 45% (active)
89 | CN(C(=O)c1c[nH]c2ccc(S(=O)(=O)Nc3cccc(C(F)(F)F)c3)cc2c1=O)C1CCCCC1 | 72% (inactive)
90 | O=S(=O)(NCC(c1cccs1)S(=O)(=O)c1ccccc1)c1ccc(F)cc1 (stereo unspecified) | 46% (active)
91 | CCOc1ccc(C(=O)NCC(c2cccs2)S(=O)(=O)c2ccccc2)cc1 (stereo unspecified) | 97% (inactive)
